A number with no mark means an inactive call. Records with an inconclusive call do not appear. A call without a number means that no potency is given here. Active and inactive are the calls of the source. Unless noted, the call rests on the fitted dose curve; in most records, active means well fitted curve in the direction sought with a large enough effect in the repeat runs; inconclusive means weak or mixed curves; inactive means no such curve, though single readings can be large; an effect the other way counts as inactive or inconclusive.
Experiments:
[1] = qHTS assay to identify small molecule agonists of the estrogen receptor alpha (ER-alpha) signaling pathway in the presence of an antagonist - cell viability counter screen (AID 1259386);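 further: cells exposed to compounds for 22 h at 37 °C before the viability read; nearly all actives have a fitted effect of over 30% in size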; further: potency means the concentration at half of the fitted maximal effect
How it was run: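 Cytotoxicity was measured in parallel with the ERE-luciferase agonist screen, in the same wells. The cells were VM7Luc4E2, which endogenously express ER-alpha, and treatment was with compounds plus 10.0nM ICI-182,780 for 22hr.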

[2] = biological target: Progesterone receptor (Homo sapiens) (UniProt P06401); experiment: qHTS assay to identify small molecule agonists of the progesterone receptor (PR) signaling pathway (AID 1346784; calls by dose curve; further: nearly all actives have a fitted effect of over 30% in size; further: potency means the concentration at half of the fitted maximal effect)
How it was run: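 Seed PR-UAS-bla HEK 293T cells (2% charcoal-stripped FBS), incubate 6 hr at 37C; add compounds in DMSO, 16 hr at 37C; add LiveBLAzer B/G substrate, 2 hr RT; read fluorescence intensity.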

[3] = biological target: Progesterone receptor (Homo sapiens) (UniProt P06401); experiment: qHTS assay to identify small molecule antagonists of the progesterone receptor (PR) signaling pathway (AID 1346795; active means well fitted inhibition curve with a large enough effect in the signal ratio in the repeat runs, not every such curve was filed as active; the % refers to the signal ratio)
How it was run: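 Screening used a GripTite HEK293T line with PR-responsive UAS-beta-lactamase. Cells were challenged with compound in the presence of 1 nM R5020 final for 16 hr at 37C; B/G FRET substrate, 2 hr room temperature, fluorescence.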

[4] = qHTS assay to identify small molecule antagonists of the progesterone receptor (PR) signaling pathway - cell viability counter screen (AID 1346798); further: series mostly up to about 92 µM; nearly all actives have a fitted effect of over 50% in size
How it was run: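 Measures cytotoxicity in parallel with the PR antagonist reporter read: HEK293T PR-UAS-bla cells get compound and R5020 for 16 hr, and remaining viable cells are quantified by CellTiter-Glo luminescence.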

[5] = qHTS assay to identify small molecule agonists of the progesterone receptor (PR) signaling pathway - cell viability counter screen (AID 1346799; calls by dose curve; further: nearly all actives have a fitted effect of over 45% in size)
How it was run: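 Using the same plates as the PR reporter screen, HEK293T PR-UAS-bla cells received compounds for 16 hr at 37C and were then lysed with CellTiter-Glo; luminescence was read 30 min later at room temperature.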

[6] = qHTS assay to identify small molecule antagonists of the TGF-beta/Smad signaling pathway - cell viability counter screen (AID 1346824); further: nearly all actives have a fitted effect of over 50% in size
How it was run: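 SBE-bla HEK 293T cells were plated overnight at 37 C, then given compounds in DMSO plus TGF-beta1 (added as 0.25 ng/mL solution) for 5 hr. After the bla read, CellTiter-Glo was added to the same wells and luminescence read after 30 min at room temperature.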

[7] = qHTS assay to identify small molecule agonists of the TGF-beta/Smad signaling pathway - cell viability counter screen (AID 1346829); further: top concentration of the series differs between compounds; nearly all actives have a fitted effect of over 45% in size
How it was run: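 Here the cytotoxicity of library compounds is measured in SBE-bla HEK 293T cells treated for 5 hr, using CellTiter-Glo added to wells already read for the beta-lactamase reporter.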

[8] = qHTS assay to identify small molecule agonists of the TGF-beta/Smad signaling pathway (AID 1346859; active means well fitted activation curve with a large enough effect in the signal ratio in the repeat runs, not every such curve was filed as active; the % refers to the signal ratio; further: series mostly up to about 77 µM)
How it was run: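 Beta-lactamase reporter activity downstream of Smad binding elements was measured in stably transfected HEK 293T cells; compounds were incubated for 5 hr, substrate for 2 hr at room temperature.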

[9] = biological target: Thyrotropin-releasing hormone receptor (Homo sapiens) (UniProt P34981); experiment: qHTS assay to identify small molecule antagonists of the thyrotropin-releasing hormone receptor (TRHR) signaling pathway (AID 1346877; active means well fitted inhibition curve with a large enough effect in the repeat runs, not every such curve was filed as active; further: series mostly up to about 51 µM)
How it was run: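 Antagonism is measured as suppression of the calcium response to 1 nM TRH in TRHR-HEK293 cells that have been dye-loaded for 2 h at 37 °C after overnight plating. Each compound is tested at 15 concentrations in triplicate.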

[10] = biological target: Thyrotropin-releasing hormone receptor (Homo sapiens) (UniProt P34981); experiment: qHTS assay to identify small molecule agonists of the thyrotropin-releasing hormone receptor (TRHR) signaling pathway (AID 1346891; calls by dose curve;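 further: HEK293 cells expressing TRHR with calcium dye readout; series mostly up to about 58 µM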)
How it was run: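 Overnight-plated (18 h, 37 °C, 5% CO2) TRHR-Hek293 cells; 2 h calcium dye at 37 °C; compound in DMSO; 3-min kinetic fluorescence read.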

Chain of Thyrotropin-releasing hormone receptor (Homo sapiens) (P34981 whole entry, looked up): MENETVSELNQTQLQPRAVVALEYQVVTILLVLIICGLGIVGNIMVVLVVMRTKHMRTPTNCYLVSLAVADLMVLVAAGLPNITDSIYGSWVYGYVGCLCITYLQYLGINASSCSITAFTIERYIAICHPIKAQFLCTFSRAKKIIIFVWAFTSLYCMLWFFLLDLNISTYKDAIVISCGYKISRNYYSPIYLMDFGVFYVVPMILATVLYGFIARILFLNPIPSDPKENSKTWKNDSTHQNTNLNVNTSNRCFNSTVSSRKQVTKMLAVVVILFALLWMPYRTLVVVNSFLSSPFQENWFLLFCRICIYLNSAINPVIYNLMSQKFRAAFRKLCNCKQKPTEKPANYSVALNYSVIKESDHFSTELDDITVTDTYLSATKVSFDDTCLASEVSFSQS
Chain of Progesterone receptor (Homo sapiens) (P06401 whole entry, looked up): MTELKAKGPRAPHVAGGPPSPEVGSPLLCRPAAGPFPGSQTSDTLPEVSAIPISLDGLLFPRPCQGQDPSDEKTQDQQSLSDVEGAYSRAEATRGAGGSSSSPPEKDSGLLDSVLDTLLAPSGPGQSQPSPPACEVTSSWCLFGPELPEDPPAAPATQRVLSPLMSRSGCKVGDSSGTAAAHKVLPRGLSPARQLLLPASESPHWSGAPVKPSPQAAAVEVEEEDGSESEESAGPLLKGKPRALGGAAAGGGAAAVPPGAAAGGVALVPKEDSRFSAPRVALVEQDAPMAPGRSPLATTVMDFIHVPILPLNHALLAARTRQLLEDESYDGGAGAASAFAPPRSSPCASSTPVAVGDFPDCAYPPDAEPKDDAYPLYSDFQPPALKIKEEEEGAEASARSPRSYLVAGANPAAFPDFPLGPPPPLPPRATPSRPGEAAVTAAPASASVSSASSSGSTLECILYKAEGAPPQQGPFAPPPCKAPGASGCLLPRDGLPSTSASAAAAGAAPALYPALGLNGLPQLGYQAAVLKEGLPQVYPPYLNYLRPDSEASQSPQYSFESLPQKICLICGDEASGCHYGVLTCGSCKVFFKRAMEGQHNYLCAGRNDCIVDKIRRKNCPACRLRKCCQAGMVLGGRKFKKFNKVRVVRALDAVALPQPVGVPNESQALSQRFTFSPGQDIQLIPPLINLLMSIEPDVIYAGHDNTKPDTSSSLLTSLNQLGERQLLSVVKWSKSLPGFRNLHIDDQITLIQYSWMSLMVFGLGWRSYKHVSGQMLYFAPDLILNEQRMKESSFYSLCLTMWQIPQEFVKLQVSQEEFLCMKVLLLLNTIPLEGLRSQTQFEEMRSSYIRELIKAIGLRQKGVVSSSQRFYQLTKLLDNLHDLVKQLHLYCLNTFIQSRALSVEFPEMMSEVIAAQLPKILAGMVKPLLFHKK

Compound | Potency [1] | Potency [2] | Potency [3] | Potency [4] | Potency [5] | outcome [6] | outcome [7] | outcome [8] | outcome [9] | Potency [10]
O=C(O)CNC(=O)c1ccc(CO)o1 | inactive | inactive | inactive | inactive | inactive | inactive | inactive | inactive | inactive | inactive
CCCCCCC#CC(=O)OC | inactive | inactive | inactive | inactive | inactive | inactive | inactive | inactive | inactive | inactive
CCCCCC(=O)OCCc1ccccc1 | inactive | inactive | inactive | inactive | inactive | inactive | inactive | inactive | inactive | inactive
CCCc1ncc(C[n+]2ccccc2C)c(N)n1 | inactive | inactive | inactive | inactive | inactive | inactive | inactive | inactive | inactive | inactive
Cc1cccc(C)c1NC(=O)CC12CCCN1CCC2 | inactive | inactive | inactive | inactive | inactive | inactive | inactive | inactive | inactive | inactive
CCC(C(=O)NC(=O)NC(C)=O)c1ccccc1 (stereo not given) | inactive | inactive | inactive | inactive | inactive | inactive | inactive | inactive | inactive | inactive
N[C@H](C(=O)O)[C@@H](O)c1ccc(O)c(O)c1 | inactive | inactive | inactive | inactive | inactive | inactive | inactive | inactive | inactive | inactive
CCCc1nn(C)c2c(=O)[nH]c(-c3cc(S(=O)(=O)N4CCN(C)CC4)ccc3OCC)nc12 | inactive | 13.3 µM (active) | inactive | inactive | inactive | inactive | inactive | inactive | inactive | inactive
[O-][n+]1cccc(CO)c1 | inactive | inactive | inactive | inactive | inactive | inactive | inactive | inactive | inactive | inactive
C=C(C)C(=O)OCC(O)CO (stereo not given) | inactive | inactive | inactive | inactive | inactive | inactive | inactive | inactive | inactive | inactive
C[N+]12CCC(CC1)C(OC(=O)C(O)(c1ccccc1)c1ccccc1)C2 (stereo not given) | inactive | inactive | inactive | inactive | inactive | inactive | inactive | inactive | inactive | inactive
N[C@@H](CCC(=O)O)C(=O)O | inactive | inactive | inactive | inactive | inactive | inactive | inactive | inactive | inactive | inactive
CCCCCCCCCCCCSC | inactive | inactive | inactive | inactive | inactive | inactive | inactive | inactive | inactive | inactive
CCCCCCCCCCCCCCCCCCO | inactive | inactive | inactive | inactive | inactive | inactive | inactive | inactive | inactive | inactive
c1ccc2sc(SN3CCOCC3)nc2c1 | inactive | inactive | inactive | inactive | inactive | inactive | inactive | inactive | inactive | inactive
O=S(=O)(O)c1cc(O)c(O)c(S(=O)(=O)O)c1 | inactive | inactive | inactive | inactive | inactive | inactive | inactive | inactive | inactive | inactive
C1CCC2(CCCCO2)OC1 | inactive | inactive | inactive | inactive | inactive | inactive | inactive | inactive | inactive | inactive
CC(C)(C)c1ccc(-c2ccc(C(C)(C)C)cc2)cc1 | inactive | inactive | inactive | inactive | inactive | inactive | inactive | inactive | inactive | inactive
O=[N+]([O-])c1ccc(/C=N\O)o1 | inactive | inactive | inactive | inactive | inactive | inactive | inactive | inactive | inactive | inactive
CCCC(=O)O[C@]1(C(=O)CC)CC[C@H]2[C@@H]3CCC4=CC(=O)CC[C@]4(C)[C@H]3[C@@H](O)C[C@@]21C | inactive | 0.0075 µM (active) | inactive | inactive | inactive | inactive | inactive | inactive | inactive | inactive
CNCC(O)c1ccc(O)c(O)c1 (stereo not given) | 29.8 µM (active) | inactive | inactive | inactive | inactive | inactive | inactive | inactive | inactive | inactive
NCCCC(N)(C(=O)O)C(F)F (stereo not given) | inactive | inactive | inactive | inactive | inactive | inactive | inactive | inactive | inactive | inactive
COc1cc(-c2ccc(=O)[nH]n2)ccc1OC(F)F | inactive | inactive | inactive | inactive | inactive | inactive | inactive | inactive | inactive | inactive
OCCc1ccccn1 | inactive | inactive | inactive | inactive | inactive | inactive | inactive | inactive | inactive | inactive

— PubChem BioAssay (Tox21)
